This is part of a sample that, as a whole, favours compounds with a hit. Of some 79,000 tested, about 15% had one in any assay. Values without a mark were called inactive. Activity calls are given as the source filed them. No stated cut-off is given here; in the data, active means growth inhibition above about 70%; inactive means the rest.
What was measured:
[1] = NCI Yeast Anticancer Drug Screen. Data for the rad50 strain (AID 155);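 further: 0% = growth of vehicle-only cultures of the same strain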; conditions: S. cerevisiae rad50 strain growth inhibition, hits give high values
Procedure, shortened: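 Yeast carrying a defined DNA repair defect were exposed to test compounds, and growth was compared with vehicle-treated controls to give percent inhibition.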

[2] = NCI Yeast Anticancer Drug Screen. Data for the mec2-1 strain (AID 157); conditions: S. cerevisiae mec2-1 strain, hits give high values
Procedure, shortened: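 Using mec2-1 yeast: add compound, measure growth, express inhibition versus vehicle-treated cultures.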

[3] = NCI Yeast Anticancer Drug Screen. Data for the sgs1 mgt1 strain (AID 161);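 further: 0% = growth of cultures given vehicle only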; conditions: S. cerevisiae sgs1 mgt1 strain, hits give high values
Procedure, shortened: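 Yeast cells carrying a defined DNA-repair defect were exposed to test compounds. Growth inhibition was measured relative to vehicle-treated controls.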

[4] = NCI Yeast Anticancer Drug Screen. Data for the cln2 rad14 strain (AID 165);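 further: 0% = growth equal to vehicle treated cultures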; conditions: S. cerevisiae cln2 rad14 strain, hits give high values
Procedure, shortened: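 Yeast strain cln2 rad14, bearing defects in cell cycle control and DNA repair, serves as the test system; values reflect growth inhibition compared with vehicle.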

[5] = NCI Yeast Anticancer Drug Screen. Data for the bub3 strain (AID 167); conditions: S. cerevisiae bub3 mutant strain, hits give high values
Procedure, shortened: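 Compounds were applied to a genetically altered yeast strain carrying a cell-cycle control defect. Growth inhibition was scored against vehicle-treated controls.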

[6] = NCI Yeast Anticancer Drug Screen. Data for the mlh1 rad18 strain (AID 175); conditions: S. cerevisiae mlh1 rad18 strain growth inhibition, hits give high values
Procedure, shortened: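 Steps: expose repair-defective yeast to compound; measure growth; express inhibition against vehicle-treated controls.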

[7] = at 5.0 µM (retest, dose inferred, filed as 0.5)
[8] = at 50.0 µM (retest, dose inferred, filed as 5.0)

Compound	growth inhibition [1, 7] [%]	growth inhibition [1, 8]	growth inhibition ([1]; at 50.0 µM)	growth inhibition [2, 7] [%]	growth inhibition [2, 8]	growth inhibition ([2]; at 50.0 µM)	growth inhibition [3, 7] [%]	growth inhibition [3, 8]	growth inhibition ([3]; at 50.0 µM)	growth inhibition [4, 7] [%]	growth inhibition [4, 8]	growth inhibition ([4]; at 50.0 µM)	growth inhibition [5, 7] [%]	growth inhibition [5, 8]	growth inhibition ([5]; at 50.0 µM)	growth inhibition [6, 7] [%]	growth inhibition [6, 8]	growth inhibition ([6]; at 50.0 µM)
COc1cc(C(c2cc3c(cc2O)OCO3)N2CCN(C(c3cc(OC)c(O)c(OC)c3)c3cc4c(cc3O)OCO4)CC2)cc(OC)c1O (configuration not stated)	-3	7%	26.3%	1	16%	41%	-2	15%	43.6%	0	-12%	-36.5%	1	10%	33.8%	0	7%	51.2%
COc1cc(/C=C\C(=O)c2cccc(O)c(=O)c2)cc(OC)c1OC	-3	53%	69.1%	1	65%	50.5%	16	83% (active)	63.5%	-15	50%	5.6%	2	67%	65.5%	7	89% (active)	54.9%
CCN(CC)CCCCCCNc1cc(C)cc2ccc(C)nc12	8	59%	65.8%	0	22%	45.7%	11	58%	39.1%	0	36%	8.2%	7	62%	79.7% (active)	21	40%	47.5%
N#CC(C#N)C(c1ccccc1)c1ccccc1	-4	5%	13.1%	6	20%	17.9%	1	-41%	11%	-3	-10%	-1.1%	0	0%	1.75%	-1	2%	10.5%
O=C1c2ccccc2C(=O)c2c(OCCOCCO)cccc21	6	70% (active)	86.2% (active)	3	18%	23.9%	2	31%	18%	-3	21%	24.6%	-6	17%	37.6%	1	65%	39.6%
CC12CCC3C(CCC4CC(O)CCC43C)C1CC1C2=NOC1O (configuration not stated)	0	99% (active)	25.8%	-2	99% (active)	18.2%	0	99% (active)	72.2% (active)	-8	99% (active)	21%	-3	99% (active)	73% (active)	-1	99% (active)	56.7%
CC(Cl)C(=O)Nc1cc2ccccc2oc1=O (configuration not stated)	-7	9%	10.7%	-3	7%	6.15%	6	4%	9.2%	10	-1%	0.35%	-5	-2%	2.45%	-21	-3%	-11.2%
CCCCCCCCCSC(=S)N(C)NC(=O)c1ccccn1	14	70% (active)	89% (active)	6	81% (active)	94% (active)	4	82% (active)	93.8% (active)	-3	71% (active)	92.1% (active)	-7	78% (active)	92% (active)	8	85% (active)	93.7% (active)
COc1ccc(Cc2nc3ccc(Cl)cc3[nH]2)cc1	4	42%	77% (active)	-4	59%	76.4% (active)	4	78% (active)	82% (active)	-6	14%	66%	1	44%	84.3% (active)	23	74% (active)	86.9% (active)

— PubChem BioAssay (NCI)
